# Data published in PubChem BioAssay (Tox21).
# Inconclusive results are not listed. Where a call stands in place of a potency, no number is given. Activity calls are given as the source filed them. Calls come from the whole dose curve; as a rule, active = well fitted inhibition curve with a large enough effect in the repeat runs; inconclusive = weak or mixed curves; inactive = no such curve, though single readings can be large or run the other way.
# Test: qHTS assay to identify small molecule antagonists of the thyroid receptor (TR) signaling pathway (AID 743065); note: nearly all actives have a fitted effect of over 55% in size
# Details: GH3.TRE-Luc, T3-stimulated luciferase inhibition, 23.5 h; series mostly up to 70.3 µM
# Text: U.S. Tox21 Program National Center for Advancing Translational Sciences [NCATS] NIH Chemical Genomics Center [NCGC] U.S. Environmental Protection Agency [EPA] National Institutes of Environmental Health Sciences [NIEHS] National Toxicology Program [NTP] U.S. Food and Drug Administration [FDA] Tox21 Assay Overview: Thyroid receptor (TR), a nuclear hormone receptor, plays an important role in development, proliferation, differentiation, metabolism, brain function, and cardiovascular system. […] To profile the Tox21 10K compound library in TR signaling, a cell-based GH3-TRE-Luc assay (GH3.TRE-Luc cell line, developed by the laboratory of Dr. Albertinka J. Murk, Wageningen University) was used to measure the inhibition of TR. GH3 (rat pituitary tumor) cells stably expressing a TR activity sensor consisting of two TR response elements and a luciferase reporter gene.
# Tox21 Assay Protocol Summary: GH3.TRE-Luc cells were dispensed at 1500 cells/4 uL/well into 1536-well white solid bottom plates using a Multidrop Combi dispenser (Thermo Fisher Scientific Inc., Waltham, MA). After the assay plates were incubated at 37 C for 4 hours, 23 nL of library compound or DMSO controls was transferred to the assay plates by a pintool station (Kalypsys, San Diego, CA), followed by addition of 1 ul of T3 (1 nM, final concentration in the wells) to stimulate TR transactivation. The assay plates were incubated at 37 C for 23.5 h, and then 1 uL of CellTiter-Fluor reagent (Promega, Madision, WI) of measuring cytotoxicity was added to each well using a Bioraptr Flying Reagent Dispenser (FRD) workstation (Beckman Coulter, Indianapolis, IN, USA). The plates were incubated at 37 C and 5% CO2 for additional 30 min, and fluorescence intensity was measured by a ViewLux plate reader (PerkinElmer, Shelton, CT). For measuring luciferase reporter gene activity, 4 uL of ONE-Glo Luciferase Assay reagent (Promega) was added to each well using a Bioraptr FRD (Beckman Coulter), followed by 30 min incubation at room temperature. The luminescence intensity of plates was recorded by a ViewLux plate reader (PerkinElmer, Shelton, CT).
# Potency is the fitted concentration of half-maximal effect.
row,SMILES,Potency
1,Nc1cccc(S(=O)(=O)c2cccc(N)c2)c1,inactive
2,Nc1ccc(S(=O)(=O)Nc2ccccc2)cc1,inactive
3,O=C1OC(=O)C2C3C=CC(C3)C12 (stereo not given),inactive
4,O=P(O)(OCc1ccccc1)OCc1ccccc1,inactive
5,C[C@@H](c1ncncc1F)C(O)(Cn1cncn1)c1ccc(F)cc1F (stereo not given in full),inactive
6,CC1=CCCC(C)(C)C12CCC(C)O2 (stereo not given),inactive
7,CC(C)=CCC/C(C)=C/CC/C(C)=C/CO,61.1 µM (active)
8,C1CCCNCCC1,inactive
9,CCCCc1nc2cccnc2n1Cc1ccc(-c2ccccc2-c2nnn[nH]2)cc1,inactive
10,CN1CCC(N(Cc2cccs2)c2ccccc2)CC1,23.7 µM (active)
11,Cc1ncc(CO)c(C=O)c1O,inactive
12,CC(=O)c1ccc2c(c1)N(CCCN(C)C)c1ccccc1S2,10.1 µM (active)
13,O=S(=O)(Oc1ccc(Cl)cc1)c1ccccc1,inactive
14,O=C(O)c1ccco1,inactive
15,CC[N+](C)(CC)CCOC(=O)C(O)(c1ccccc1)C1CCCCC1 (stereo not given),inactive
16,O=C(O)C(S)C(S)C(=O)O (stereo not given),11.9 µM (active)
17,CCn1cc(C(=O)O)c(=O)c2cnc(N3CCNCC3)nc21,inactive
18,Cc1cc(C(=O)O)ccc1[N+](=O)[O-],inactive
19,C/C=C/C=C/CO,inactive
20,CCCCC(CC)COC(=O)CCCCCCCCC(=O)OCC(CC)CCCC (stereo not given),inactive

row,SMILES,Potency
1,COC(C)OC,inactive
2,CC(C)(O)c1ccc(CNC(=O)c2cccnc2Oc2ccc(F)cc2)cc1,inactive
3,Cc1oc2c(NC(=O)c3c(Cl)cccc3Cl)cccc2c1C(C)(C)O,7.7 µM (active)
4,C=CC(=O)OCCOc1ccccc1,54.4 µM (active)
5,CCOC(=O)C(F)(F)F,inactive
6,CN(C)c1ccc(C(c2ccccc2)c2ccc(N(C)C)cc2)cc1,24.3 µM (active)
7,CCO[Si](CCCCl)(OCC)OCC,inactive
8,CCC(Cl)CCC(Cl)C(Cl)CC(Cl)C(Cl)C(Cl)CCl (stereo not given),inactive
9,CCCCC(CC)CN1C(=O)C2C3C=CC(C3)C2C1=O (stereo not given),48.6 µM (active)
10,CCCCC,inactive
11,CC1(c2ccccc2)OC(C(=O)O)=CC1=O (stereo not given),inactive
12,O=C(c1ccc(F)cc1)C1CCN(CCn2c(=S)[nH]c3ccccc3c2=O)CC1,inactive
13,C#C[C@]1(O)CC[C@H]2[C@@H]3CCc4cc(OC5CCCC5)ccc4[C@H]3CC[C@@]21C,16.8 µM (active)
14,CCCNCC(O)COc1ccccc1C(=O)CCc1ccccc1 (stereo not given),23.7 µM (active)
15,CCC(C)(C)CC,inactive
16,C[C@H]1C[C@H]2[C@@H]3CCC4=CC(=O)C=C[C@]4(C)[C@@]3(Cl)[C@@H](O)C[C@]2(C)[C@@]1(O)C(=O)CO,inactive
17,CCCCCCCCCOS(=O)(=O)O,inactive
18,CCOc1ccc(N=Nc2ccc(/C=C/c3ccc(N=Nc4ccc(OCC)cc4)cc3S(=O)(=O)O)c(S(=O)(=O)O)c2)cc1,47.8 µM (active)
19,C/C(=C(\CCOP(=O)(O)O)SC(=O)c1ccccc1)N(C=O)Cc1cnc(C)nc1N,inactive
20,CCCCNc1ccc(C(=O)OCCOCCOCCOCCOCCOCCOCCOCCOCCOC)cc1,inactive
